Molecules are shown by their SMILES. The panel holds about 83,000 compounds, 20% with a hit somewhere; the sample as a whole holds those more often.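 In brief: 96-well plates, 48 h treatment, single concentration, percent growth endpoint.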 A number with no mark means an inactive call. Activity calls are given as the source filed them. How the source made its calls: active means growth percent below 10; inactive means the rest.

This passage reports growth results from PubChem BioAssay (NCI).

What all share (assay): NCI-60 one-dose screen, 48 h (100 = growth as untreated, 0 = no growth, -100 = all killed)
Holding throughout (conditions): 10 µM unless noted

Experiment [1] has as its system SK-MEL-2 melanoma.
The test system of experiment [2] is EKVX NSCLC.
For experiment [3], the system named is SN12C renal.
Experiment [4] concerns UO-31 renal.
Experiment [5] deals with TK-10 renal.
Experiment [6] relates to ACHN renal.
Experiment [7] has as its system CAKI-1 renal.
For experiment [8], the system named is A498 renal.
Experiment [9] has as its system CCRF-CEM leukemia.
Experiment [10] concerns MOLT-4 leukemia.

Turning to `S=c1ccnc[nH]1`, the growth in [1] is 96.6%; in experiment [2], 118%; in experiment [3], 96.8%; in experiment [4], 82.5%; in experiment [5], 127%; in [6], 99.4%. The growth is 104% in experiment [7], 112% in [8], 123% in [9] and 107% in [10].

As to `CNCC[C@H](Oc1cccc2ccccc12)c1cccs1`, the growth in experiment [1] was 104%; in experiment [2], 78.9%; in experiment [3] it was 79.1%; in experiment [4] it was 63.7%; in [5], 90%; in experiment [6], 96.9%. For the same compound, the growth in experiment [7] is 88.4%; in experiment [8], 111%; in experiment [9] it was 91.9%; in experiment [10], 50.4%.

`CN1C(=O)/C(=C/c2ccc(C(=O)Nc3ncc(Cc4cc(Cl)ccc4Cl)s3)cc2)SC1=S`: the growth in experiment [1] was 101%; in experiment [2] it was 67%; in experiment [3], 87.7%; in experiment [4], 63.4%; in experiment [5], 79.6%; in experiment [6], 58.8%. Further, the growth in [7] was 30.2%; in experiment [8], 77.4%; in experiment [9], 62.9%; in experiment [10], 70.8%.

Take `CS(=O)/C(C#N)=C\C=C\c1cccc(Cl)c1` (stereo not given): the growth in [1] is 31.9%; in [2] it was 38.9%; in experiment [3], 19.9%; in experiment [4] it was 21.4%; in experiment [5] it was 35%; in experiment [6], 3.18% (active). Further, the growth in experiment [7] is 20.5%; in experiment [8] it was 12.1%; in [9] it was 2.45% (active); in experiment [10] it was 7.07% (active).

On to `Cc1cccc(N2C(=O)/C(=C/C(Cl)=C/c3ccc([N+](=O)[O-])cc3)SC2=S)c1C`, for which the growth in [1] was 64%; in [2], -3.56% (active); in [3] it was -13.4% (active); in experiment [4], -72.6% (active); in experiment [5] it was -9.69% (active); in [6], -84.1% (active). Further, the growth in experiment [7] was 35.7%; in experiment [8], 61.1%; in [9], 3.24% (active); in experiment [10], 5.73% (active).

Regarding `COC1/C=C/OC2(C)Oc3c(C)c(O)c4c(O)c(c(/C=N/N(c5ccccc5)c5ccccc5)c(O)c4c3C2=O)NC(=O)C(C)=C/C=C/C(C)C(O)C(C)C(O)C(C)C(OC(C)=O)C1C` (stereo not given), the growth was 82.2% in [1]; 67% in [2]; 70.9% in experiment [3]; 65.8% in experiment [4]; 55.8% in experiment [5]; 65% in [6]. For the same compound, the growth in [7] was 66.8%; in experiment [8], 91.3%; in [9] it was 21.7%; in experiment [10] it was 35.1%.

In the case of `C(=C(\C1=NCCN1)n1ccc2ccccc21)/c1ccccc1`, the growth in [1] is 106%; in experiment [2], 92.8%; in [3], 98.3%; in experiment [4] it was 62.4%; in [5] it was 89.2%; in experiment [6], 95.9%. Further, the growth in experiment [7] is 80.7%; in experiment [8] it was 102%; in [9] it was 100%; in experiment [10], 97.8%.

Turning to `CC(=O)N1N=C(c2ccc(Nc3nc(Nc4ccc(F)cc4)nc(Nc4ccc(F)cc4)n3)cc2)CC1c1ccc(N(C)C)cc1` (stereo not given), the growth in [1] is 40.3%; in experiment [2] it was 47.5%; in experiment [3], 100%; in experiment [4], 34%; in [5], 72.9%; in experiment [6], 58.7%. Also, the growth in experiment [7] is 59.3%; in experiment [8], 63.5%; in experiment [9], -2.06% (active); in [10], 14.2%.

On to `c1ccc2cc(Cn3cc(CSc4nc5ccccc5s4)nn3)ccc2c1`, for which the growth is 90.6% in [1]; 101% in experiment [2]; 94.5% in experiment [3]; 77.6% in [4]; 102% in experiment [5]; 99.3% in [6]. In addition, the growth in experiment [7] was 83.3%; in [8], 97.3%; in [9], 97.2%; in [10] it was 96.4%.

For the compound `O=c1ccc2ccc(OCCN3CCCCC3)cc2o1`, the growth in experiment [1] was 101%; in [2], 101%; in [3] it was 95.9%; in experiment [4], 80.8%; in [5], 104%; in [6], 104%. In addition, the growth in [7] was 104%; in experiment [8], 85%; in experiment [9], 0.515% (active); in experiment [10] it was 7.74% (active).

Consider `COC(=O)Cn1c2c(c3c(OC)cccc31)C(=O)c1ccccc1-2`, for which the growth is 109% in experiment [1]; 103% in [2]; 91.4% in experiment [3]; 82.5% in [4]; 115% in experiment [5]; 94.9% in [6]. In addition, the growth in experiment [7] was 110%; in experiment [8], 101%; in [9] it was 81.4%; in experiment [10], 83.8%.

As for `CC/C(=C(\c1ccc(Cl)cc1)c1ccc(OCCN2CCCCC2)cc1)c1ccc(O)cc1`, the growth in experiment [1] was 57.2%; in experiment [2], 68%; in experiment [3], 62.5%; in experiment [4], 38.4%; in experiment [5], 68.5%; in experiment [6], 60.4%. Also, the growth in experiment [7] was 62.3%; in experiment [8], 87.2%; in experiment [9], 23.1%; in experiment [10], -5.41% (active).

For `CCCCCc1ccc(S(=O)(=O)Nc2ccc3nc(N)oc3c2)cc1`, the growth was 101% in [1]; 33.2% in experiment [2]; 58.8% in experiment [3]; 35.8% in experiment [4]; 84.6% in experiment [5]; 60.3% in experiment [6]. Further, the growth is 51.1% in [7], 32.6% in [8], 51.8% in [9] and 37.1% in experiment [10].

With `O=c1cc(-c2ccccc2)nc(SCc2nc3cc(Cl)c(Cl)cc3[nH]2)[nH]1`, the growth in [1] is 91.3%; in experiment [2], 102%; in experiment [3] it was 105%; in experiment [4], 81.7%; in experiment [5] it was 104%; in [6], 97.3%. Besides, the growth is 93.3% in experiment [7], 93.7% in experiment [8], 124% in experiment [9] and 95.5% in experiment [10].
